The text below walks through data of PubChem BioAssay (Tox21).

Assay [1] in a line: qHTS assay to identify small molecule agonists of the estrogen receptor alpha (ER-alpha) signaling pathway in the presence of an antagonist - cell viability counter screen (AID 1259386).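 Also: series mostly up to about 92 µM; cells exposed to compounds for 22 h at 37 °C before the viability read; nearly all actives have a fitted effect of over 30% in size.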 An outline of the steps:
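In this counter screen, compound effects on VM7Luc4E2 viability were tested in the presence of the antagonist ICI-182,780 at 10.0nM final. Compounds were dosed at 15 concentrations, exposure lasted 22hr, and the CellTiter-Fluor signal was read.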

Assay [2] addresses Progesterone receptor (Homo sapiens) (UniProt P06401). Kind of assay: qHTS assay to identify small molecule agonists of the progesterone receptor (PR) signaling pathway (AID 1346784; calls by dose curve; also: nearly all actives have a fitted effect of over 30% in size). The essentials: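 Beta-lactamase reporter read-out: after 16 hr compound treatment at 37C and a further 2 hr at room temperature with LiveBLAzer B/G FRET substrate, fluorescence was measured in PR-UAS-bla HEK 293T cells grown in 2% charcoal-stripped serum.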

Assay [3] has the same target. Kind of assay: qHTS assay to identify small molecule antagonists of the progesterone receptor (PR) signaling pathway (AID 1346795; active = well fitted inhibition curve with a large enough effect in the signal ratio in the repeat runs, not every such curve was filed as active; the % refers to the signal ratio; also: potency is read from the fitted curve at half-maximal effect). The essentials:
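Read-out is fluorescence from the LiveBLAzer B/G FRET substrate, cleaved by a UAS-controlled beta-lactamase in PR-UAS-bla HEK293T cells after 16 hr exposure to compound plus 1 nM promegestone (final), followed by 2 hr at room temperature.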

Assay [4] in a line: qHTS assay to identify small molecule antagonists of the progesterone receptor (PR) signaling pathway - cell viability counter screen (AID 1346798). Also: nearly all actives have a fitted effect of over 50% in size. Also: potency is read from the fitted curve at half-maximal effect. The essentials:
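HEK293T PR-UAS-bla, 2% charcoal-stripped FBS; 4 hr pre-plate; cpd + R5020, 16 h 37C; LiveBLAzer read first; then CellTiter-Glo 30 min RT, luminescence.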

Assay [5] is described as follows: qHTS assay to identify small molecule agonists of the progesterone receptor (PR) signaling pathway - cell viability counter screen (AID 1346799; calls by dose curve; also: nearly all actives have a fitted effect of over 45% in size; also: potency is read from the fitted curve at half-maximal effect). An outline of the steps:
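Luminescence from CellTiter-Glo, added after the beta-lactamase FRET read in the same wells, gave cytotoxicity in PR-UAS-bla HEK293T cells treated with compounds for 16 hr at 37C.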

Assay [6] in a line: qHTS assay to identify small molecule antagonists of the TGF-beta/Smad signaling pathway - cell viability counter screen (AID 1346824). Also: nearly all actives have a fitted effect of over 50% in size. An outline of the steps: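 Cytotoxicity counter-screen run in the same wells as the beta-lactamase Smad reporter read: CellTiter-Glo luminescence after 30 min at room temperature. HEK 293T SBE-bla cells had 5 hr compound exposure at 37 C with TGF-beta1 (0.25 ng/mL stock).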

Assay [7] is described as follows: qHTS assay to identify small molecule agonists of the TGF-beta/Smad signaling pathway - cell viability counter screen (AID 1346829). Also: top concentration of the series differs between compounds; nearly all actives have a fitted effect of over 45% in size. An outline of the steps: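 Here the cytotoxicity of library compounds is measured in SBE-bla HEK 293T cells treated for 5 hr, using CellTiter-Glo added to wells already read for the beta-lactamase reporter.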
Assay [8] in a line: qHTS assay to identify small molecule agonists of the TGF-beta/Smad signaling pathway (AID 1346859; active = well fitted activation curve with a large enough effect in the signal ratio in the repeat runs, not every such curve was filed as active; the % refers to the signal ratio; also: series mostly up to about 77 µM). An outline of the steps:
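SBE-bla HEK 293T, 4,000 cells/well, plated o/n; cpd in DMSO, 5 hr, 37 C/5% CO2; B/G FRET substrate 2 hr RT; ex 405, em 460/530 nm.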

The target of assay [9] is Thyrotropin-releasing hormone receptor (Homo sapiens) (UniProt P34981). Kind of assay: qHTS assay to identify small molecule antagonists of the thyrotropin-releasing hormone receptor (TRHR) signaling pathway (AID 1346877; active = well fitted inhibition curve with a large enough effect in the repeat runs, not every such curve was filed as active; also: series mostly up to about 51 µM). The essentials: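 Kinetic fluorescence (3 min, 1 s resolution) following stimulation with TRH at 1 nM final; HEK293 cells bearing human TRHR; 5 min compound preincubation at RT; concentration-response over 15 points, triplicates.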

Assay [10] shares this target. Kind of assay: qHTS assay to identify small molecule agonists of the thyrotropin-releasing hormone receptor (TRHR) signaling pathway (AID 1346891; calls by dose curve; also: series mostly up to about 58 µM). An outline of the steps:
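Intracellular calcium rise, read as fluorescence every second for 3 min, served as the agonist signal in dye-loaded HEK293 cells expressing TRHR; each compound ran at 15 concentrations in triplicate.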

Assay [11] is described as follows: Human pregnane X receptor (PXR) small molecule agonists, qHTS cell viability counter screen (AID 1346977). Also: nearly all actives have a fitted effect of over 50% in size. Also: potency is read from the fitted curve at half-maximal effect. An outline of the steps: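 PXR-Luc HepG2, 2,000 cells/well, 5% charcoal-stripped FBS; 5hr settle; cpd 24hr, 37C/5% CO2; CellTiter-Fluor at 23hr, read 1hr later (fluorescence).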
Assay [12] can be described thus: Caspase-3/7 induction in HepG2 cells by small molecules, qHTS assay (AID 1346978). Also: nearly all actives have a fitted effect of over 15% in size. An outline of the steps:
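Caspase-3/7 induction was measured by Caspase-Glo 3/7 luminescence (30 min, room temperature) after a 17 hr compound exposure of wild-type HepG2 cells seeded at 2,000 per well and pre-incubated 5 hr.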

A short description of assay [13]: Caspase-3/7 induction in CHO-K1 cells by small molecules, qHTS assay (AID 1346980). Also: nearly all actives have a fitted effect of over 15% in size. An outline of the steps: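 Luminescent Caspase-Glo 3/7 read (30min, room temperature) quantified apoptosis induction. Cells were wild-type CHO-K1, treated with compound for 17hr at 37 C and 5% CO2.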
Assay [14] can be described thus: Caspase-3/7 induction in HepG2 cells by small molecules, qHTS cell viability counter screen (AID 1346981). Also: series mostly up to about 92 µM; nearly all actives have a fitted effect of over 30% in size. The essentials:
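In this quantitative HTS counter screen, compounds delivered in DMSO were left on unmodified HepG2 cells for 16 hr at 37 C. Viability was then determined fluorometrically with CellTiter-Fluor, in parallel with caspase-3/7 induction in the same wells.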

Assay [15] has as its target Nuclear receptor subfamily 1 group I member 2 (Homo sapiens) (UniProt O75469). Kind of assay: Human pregnane X receptor (PXR) small molecule agonists, qHTS assay (AID 1346982). Also: nearly all actives have a fitted effect of over 35% in size. An outline of the steps: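 Reporter HepG2 cells expressing PXR-Luc are cultured in charcoal-stripped FBS (5%), treated with compounds for 24 hr at 37 C, and assayed by ONE-Glo luminescence after 30 min at room temperature.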

In assay [16] the target is Nuclear receptor subfamily 1 group I member 2 (Rattus norvegicus) (UniProt Q9R1A7). Kind of assay: Rat pregnane X receptor (rPXR) activation by small molecules, qHTS assay (AID 1346983). Also: nearly all actives have a fitted effect of over 20% in size. The following applies: rPXR luciferase reporter cells, One-Glo luminescence, 24 h; max activation: active compounds read high. An outline of the steps: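 Luminescent readout (One-Glo luciferase, 30 min room temperature) followed 24 hr compound treatment at 37 C of rPXR cells plated 2,000 per well and preincubated 5hr; qHTS format with compounds delivered in DMSO.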

Assay [17] has as its target Nuclear receptor subfamily 1 group I member 2 (Homo sapiens) (UniProt O75469). Kind of assay: CYP3A4 induction through human pregnane X receptor (PXR) by small molecules, qHTS assay (AID 1346984). Also: nearly all actives have a fitted effect of over 40% in size. Also: potency is read from the fitted curve at half-maximal effect. An outline of the steps: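 Induction measured in HepG2-based DPX-2 cells co-expressing human PXR and a CYP3A4 promoter-driven luciferase. After a 24-hour compound exposure, cells received CYP3A4 luciferin substrate at 3uM final for 3 hours, and light output was then recorded.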

For assay [18] the target is unchanged. Kind of assay: Human pregnane X receptor (PXR) activation by small molecules, qHTS assay (AID 1346985). Also: nearly all actives have a fitted effect of over 40% in size. Also: potency is read from the fitted curve at half-maximal effect. The essentials: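 DPX-2 cells (HepG2 co-transfected with a PXR response element and a CYP3A4-promoter luciferase construct) were seeded at 2,000 per well, rested 5 hr at 37C, then exposed to DMSO-dissolved compounds for 24 hr. Activation was read as luciferase luminescence.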

Assay [19] has as its target Cytochrome P450 2D6 (Homo sapiens) (UniProt P10635). Kind of assay: Cytochrome P450 Family 2 Subfamily D Member 6 (CYP2D6) small molecule antagonists: luciferase reporter qHTS assay (AID 1671196). Also: nearly all actives have a fitted effect of over 50% in size. Also: potency is read from the fitted curve at half-maximal effect. An outline of the steps:
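Test chemicals meet CYP2D6 plus proluciferin substrate (10 min, RT); NADPH regenerating solution then drives turnover for 1 h. Detection reagent halts the reaction; luminescence measured after 20 min.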

Assay [20] is described as follows: Caspase-3/7 induction in CHO-K1 cells by small molecules, qHTS cell viability counter screen (AID 1346979). Also: nearly all actives have a fitted effect of over 35% in size. Also: potency is read from the fitted curve at half-maximal effect. An outline of the steps: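 Cells (CHO-K1, wild type) are plated at 1,500 per well and incubated 5hr. Test compounds in DMSO are then pinned in, followed by 16hr at 37C and 5% CO2. Viability is read by CellTiter-Fluor fluorescence after 1hr.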

A number with no mark means an inactive call. Inconclusive results are not listed. The source made the active and inactive calls. Unless noted, calls follow the shape of the dose curve; as a rule, active = well fitted curve in the direction sought with a large enough effect in the repeat runs; inconclusive = weak or mixed curves; inactive = no such curve, though single readings can be large; an effect the other way counts as inactive or inconclusive.
% is scaled to controls: 0 for no effect and ±100 for the full control effect.

Sequence of Progesterone receptor (Homo sapiens) (P06401 whole entry, looked up): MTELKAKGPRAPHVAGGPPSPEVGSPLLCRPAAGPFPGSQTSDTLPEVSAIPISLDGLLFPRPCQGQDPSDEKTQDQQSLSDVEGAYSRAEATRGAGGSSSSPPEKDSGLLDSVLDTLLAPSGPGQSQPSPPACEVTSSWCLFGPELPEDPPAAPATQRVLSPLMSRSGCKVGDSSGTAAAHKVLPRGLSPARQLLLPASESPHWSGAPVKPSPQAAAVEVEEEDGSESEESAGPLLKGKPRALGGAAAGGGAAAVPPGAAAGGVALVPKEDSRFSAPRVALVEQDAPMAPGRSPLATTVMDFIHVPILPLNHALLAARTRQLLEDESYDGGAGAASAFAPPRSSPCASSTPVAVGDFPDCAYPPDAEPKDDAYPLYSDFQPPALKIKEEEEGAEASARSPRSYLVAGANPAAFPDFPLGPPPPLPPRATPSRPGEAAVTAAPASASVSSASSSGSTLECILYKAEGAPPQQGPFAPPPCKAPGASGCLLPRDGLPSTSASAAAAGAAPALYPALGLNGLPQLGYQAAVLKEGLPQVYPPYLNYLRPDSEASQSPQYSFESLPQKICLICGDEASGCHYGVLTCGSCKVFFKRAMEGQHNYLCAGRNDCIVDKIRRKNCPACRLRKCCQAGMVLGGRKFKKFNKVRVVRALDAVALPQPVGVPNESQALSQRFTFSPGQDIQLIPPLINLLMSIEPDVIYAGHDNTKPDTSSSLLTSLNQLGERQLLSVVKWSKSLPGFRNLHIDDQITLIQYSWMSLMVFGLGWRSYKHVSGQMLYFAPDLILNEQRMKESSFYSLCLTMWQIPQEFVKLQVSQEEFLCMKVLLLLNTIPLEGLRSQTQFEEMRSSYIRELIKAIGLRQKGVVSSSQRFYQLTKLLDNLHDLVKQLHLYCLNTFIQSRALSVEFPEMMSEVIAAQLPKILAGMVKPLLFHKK
Sequence of Cytochrome P450 2D6 (Homo sapiens) (P10635 whole entry, looked up): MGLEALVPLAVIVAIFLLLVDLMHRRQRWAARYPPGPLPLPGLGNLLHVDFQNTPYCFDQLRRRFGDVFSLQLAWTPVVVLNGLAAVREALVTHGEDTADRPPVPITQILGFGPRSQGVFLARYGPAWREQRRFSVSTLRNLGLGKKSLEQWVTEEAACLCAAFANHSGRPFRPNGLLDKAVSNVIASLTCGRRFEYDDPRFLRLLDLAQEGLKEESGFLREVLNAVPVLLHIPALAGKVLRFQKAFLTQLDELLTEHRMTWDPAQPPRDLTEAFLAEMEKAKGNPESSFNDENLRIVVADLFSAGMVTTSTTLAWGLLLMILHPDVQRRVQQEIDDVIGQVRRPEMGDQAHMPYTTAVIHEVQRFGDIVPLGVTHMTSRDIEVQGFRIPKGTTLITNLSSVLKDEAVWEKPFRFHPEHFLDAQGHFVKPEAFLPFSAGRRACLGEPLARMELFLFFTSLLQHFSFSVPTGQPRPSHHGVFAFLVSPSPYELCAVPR
Sequence of Nuclear receptor subfamily 1 group I member 2 (Homo sapiens) (O75469 whole entry, looked up): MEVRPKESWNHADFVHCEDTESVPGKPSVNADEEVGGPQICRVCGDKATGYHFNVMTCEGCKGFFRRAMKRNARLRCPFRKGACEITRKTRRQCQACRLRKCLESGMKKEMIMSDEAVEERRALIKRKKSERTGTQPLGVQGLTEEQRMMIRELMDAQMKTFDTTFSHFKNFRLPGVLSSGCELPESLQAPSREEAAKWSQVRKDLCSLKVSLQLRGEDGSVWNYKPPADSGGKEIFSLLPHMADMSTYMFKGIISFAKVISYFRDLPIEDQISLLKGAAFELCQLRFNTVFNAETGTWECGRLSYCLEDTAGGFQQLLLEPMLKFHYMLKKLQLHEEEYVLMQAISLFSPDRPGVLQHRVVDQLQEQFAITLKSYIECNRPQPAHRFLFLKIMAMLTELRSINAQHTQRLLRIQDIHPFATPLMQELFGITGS
Sequence of Thyrotropin-releasing hormone receptor (Homo sapiens) (P34981 whole entry, looked up): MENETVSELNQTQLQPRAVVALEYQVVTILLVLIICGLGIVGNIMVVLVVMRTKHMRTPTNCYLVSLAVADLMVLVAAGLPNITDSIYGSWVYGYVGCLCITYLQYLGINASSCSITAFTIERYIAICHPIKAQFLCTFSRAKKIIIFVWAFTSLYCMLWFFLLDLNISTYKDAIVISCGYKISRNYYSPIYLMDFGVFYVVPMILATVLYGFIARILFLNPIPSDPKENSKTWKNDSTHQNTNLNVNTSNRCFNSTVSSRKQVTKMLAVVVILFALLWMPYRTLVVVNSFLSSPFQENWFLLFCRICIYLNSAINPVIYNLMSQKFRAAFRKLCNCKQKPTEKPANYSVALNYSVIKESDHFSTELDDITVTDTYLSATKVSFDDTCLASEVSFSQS
Sequence of Nuclear receptor subfamily 1 group I member 2 (Rattus norvegicus) (Q9R1A7 whole entry, looked up): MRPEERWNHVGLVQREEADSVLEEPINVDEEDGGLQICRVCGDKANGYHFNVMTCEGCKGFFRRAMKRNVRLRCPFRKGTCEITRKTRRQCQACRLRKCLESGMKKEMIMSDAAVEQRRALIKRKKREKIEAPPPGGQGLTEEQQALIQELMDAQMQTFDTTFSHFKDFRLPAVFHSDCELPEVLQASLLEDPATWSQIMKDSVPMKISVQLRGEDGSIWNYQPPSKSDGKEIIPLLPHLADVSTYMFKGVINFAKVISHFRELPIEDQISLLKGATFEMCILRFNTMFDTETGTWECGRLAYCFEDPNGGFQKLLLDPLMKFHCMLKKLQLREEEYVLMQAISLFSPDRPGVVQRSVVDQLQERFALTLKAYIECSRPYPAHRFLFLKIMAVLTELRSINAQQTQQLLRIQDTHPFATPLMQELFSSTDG

Turning to `C[N+](C)(C)CCOC(=O)CCC(=O)OCC[N+](C)(C)C`, the Potency result in [1], in assay [2], in [3], in [4], in assay [5] and in assay [6] was “inactive” each time. Further, the Potency entry in assay [8], in [10], in [11], in assay [12], in assay [13] and in assay [14] was “inactive” throughout. Besides, the Potency result in assay [15], in assay [17], in [18] and in [19] was “inactive” in each case. Moreover, the outcome in assay [7] and in assay [9] was inactive. Besides, the max activation in assay [16] is -0.297%.

Consider `O=C(NCC1CN(c2ccc(N3CCOCC3=O)cc2)C(=O)O1)c1ccc(Cl)s1` (stereo unspecified), for which the Potency entry in assay [1], in assay [2], in assay [3], in assay [4], in assay [6] and in assay [8] was “inactive” each time. Further, the Potency entry in [10], in assay [11], in assay [20], in assay [13], in assay [14] and in [15] was “inactive” in each case. For the same molecule, in assay [19], the Potency result was “inactive”. Also, the molecule was classed as inactive in assay [9].

As to `CNCCCCOc1ccccc1Cc1ccccc1`, the Potency entry in [1], in assay [2], in assay [6], in assay [8], in [10] and in [14] was “inactive” throughout. In addition, the Potency result in [15] and in [18] was “inactive” each time. For the same molecule, the Potency is 26.6 µM (active) in [3]; 6.68 µM (active) in assay [4]; 6.68 µM (active) in assay [5]; 26.6 µM (active) in assay [11]; 2.45 µM (active) in [19]. Besides, the outcome in [9] was inactive.

`O=C(O)c1ccc(S(=O)(=O)O)cc1C(=O)O`: the Potency result in assay [1], in assay [2], in assay [3], in assay [4], in assay [5] and in [6] was “inactive” throughout. In addition, the Potency entry in [8], in assay [10], in assay [11], in assay [12], in assay [20] and in assay [13] was “inactive” in each case. Besides, the Potency result in assay [15] and in assay [19] was “inactive” each time. For the same molecule, in [9], the molecule was classed as inactive.

`CN1CCC(=C2c3ccccc3Sc3ccccc32)CC1`: the Potency result in assay [1], in assay [2], in assay [5], in assay [6], in assay [8] and in assay [10] was “inactive” in each case. Further, the Potency result in [12], in [13] and in [15] was “inactive” in each case. For the same molecule, the Potency was 23.7 µM (active) in assay [3]; 23.7 µM (active) in assay [11]; 10 µM (active) in assay [17]; 14.1 µM (active) in assay [18]; 3.47 µM (active) in assay [19]. In addition, the call in assay [7] and in assay [9] was inactive. In addition, the max activation in [16] is -5.4%.

With `C1CCCNCCC1`, the Potency entry in assay [1], in [2], in [3], in [4], in assay [5] and in assay [6] was “inactive” throughout. Also, the Potency entry in [8], in assay [11], in [12], in assay [20], in assay [13] and in assay [14] was “inactive” in each case. Also, the Potency entry in assay [15] and in [19] was “inactive” each time. The result in [7] was inactive.

For `Cc1ccc(C(=O)Oc2ccc(C(O)CNC(C)(C)C)cc2OC(=O)c2ccc(C)cc2)cc1` (stereo unspecified), the Potency result in assay [1], in [2], in assay [3], in assay [4], in [5] and in assay [6] was “inactive” each time. The Potency result in [10], in [12] and in assay [14] was “inactive” each time. Also, the molecule was classed as inactive in assay [7] and in assay [9]. Also, the Potency in assay [20] was 29.8 µM (active).
